The values that follow come from ChEMBL document CHEMBL1201862, “PubChem BioAssay data set” (2004).

The structures appear in SMILES notation. Among all 400,000 compounds or so, about 2,100 (0.53%) were called active. About 14% were inconclusive and are not listed. No rule for the calls is given here. Only a selection was taken, and actives are over-represented in it overall.

Sequence of Ataxin-2 (Homo sapiens) (Q99700 whole entry): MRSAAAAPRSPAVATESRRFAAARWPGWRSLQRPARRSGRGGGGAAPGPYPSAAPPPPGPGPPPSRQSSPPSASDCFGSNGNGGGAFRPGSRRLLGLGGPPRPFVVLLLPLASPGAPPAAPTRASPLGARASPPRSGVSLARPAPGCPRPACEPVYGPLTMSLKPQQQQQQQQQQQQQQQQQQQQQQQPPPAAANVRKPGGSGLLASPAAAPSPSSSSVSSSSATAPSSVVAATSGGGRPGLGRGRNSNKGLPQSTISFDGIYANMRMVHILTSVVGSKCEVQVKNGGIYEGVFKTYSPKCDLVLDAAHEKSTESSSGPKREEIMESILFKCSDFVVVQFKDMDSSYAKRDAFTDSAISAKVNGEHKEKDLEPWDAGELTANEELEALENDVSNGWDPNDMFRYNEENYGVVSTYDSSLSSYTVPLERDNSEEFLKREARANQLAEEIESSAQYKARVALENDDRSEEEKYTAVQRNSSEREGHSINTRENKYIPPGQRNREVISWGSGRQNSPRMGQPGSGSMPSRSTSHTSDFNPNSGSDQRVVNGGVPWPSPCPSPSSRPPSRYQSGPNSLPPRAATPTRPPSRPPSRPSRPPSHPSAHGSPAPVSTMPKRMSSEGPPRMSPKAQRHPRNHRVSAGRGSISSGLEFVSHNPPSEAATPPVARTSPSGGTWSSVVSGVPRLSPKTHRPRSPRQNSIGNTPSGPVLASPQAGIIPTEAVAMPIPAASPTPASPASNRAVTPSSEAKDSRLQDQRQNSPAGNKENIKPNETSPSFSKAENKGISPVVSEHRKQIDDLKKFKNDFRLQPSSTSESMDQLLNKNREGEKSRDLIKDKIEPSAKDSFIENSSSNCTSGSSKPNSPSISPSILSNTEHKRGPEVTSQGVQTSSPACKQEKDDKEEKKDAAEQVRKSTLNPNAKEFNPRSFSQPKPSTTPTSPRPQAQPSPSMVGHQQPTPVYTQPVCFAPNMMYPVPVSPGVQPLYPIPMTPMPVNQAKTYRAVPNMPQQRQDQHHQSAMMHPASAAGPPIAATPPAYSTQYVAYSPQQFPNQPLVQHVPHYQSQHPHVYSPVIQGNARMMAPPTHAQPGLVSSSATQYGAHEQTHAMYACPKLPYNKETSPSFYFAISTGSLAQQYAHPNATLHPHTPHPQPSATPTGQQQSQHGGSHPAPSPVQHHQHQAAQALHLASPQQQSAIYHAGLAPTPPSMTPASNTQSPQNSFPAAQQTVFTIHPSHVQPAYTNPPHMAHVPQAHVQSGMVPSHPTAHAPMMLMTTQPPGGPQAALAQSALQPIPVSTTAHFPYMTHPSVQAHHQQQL

This assay has as its target Ataxin-2 (Homo sapiens) (UniProt Q99700). The assay is described as follows: qHTS for Inhibitors of ATXN expression. In kind it is functional. Background: Quantitative high-throughput screening tests each substance at several concentrations.
Turning to `COc1ccc(-c2c(C)c3ccc(O)c(CN4CCC(C)CC4)c3oc2=O)cc1OC`, the Potency entry was “inactive”. Under `COc1ccc(C(=O)/C=C/Sc2nc3ccccc3o2)cc1` stands 39.8 µM (active). Under `COc1ccc(Oc2ccc(/C=C/C(=O)c3ccc(O)cc3)cc2[N+](=O)[O-])cc1` stands 28.2 µM (active). Turning to `COc1cc(OC)c(OC)cc1C=Cc1ccc2ccccc2n1`, the Potency entry was “inactive”.

For the molecule `CCC(C)[C@H](N)C(=O)NC[C@H]1CC[C@H](C(=O)N[C@@H](Cc2ccccc2)C(=O)O)CC1` (stereo partly specified), the Potency entry is “inactive”. Under `CC1=CN2C(=N)/C(=C/c3cc(Cl)c(O)c(Cl)c3)C(=O)N=C2S1` stands “inactive”; under `COc1ccccc1C(=O)OCC(=O)NC(=O)NC1CCCC1`, “inactive”.

With `CCOC(=O)c1c(NC(=O)C(C)Sc2c[nH]c3ccccc23)sc2c1CCC2` (stereo unspecified), the Potency is 3.16 µM (active). Under `COc1cccc2cc(C(=O)C3=C(O)C(=O)N(CCN4CCOCC4)C3c3ccc(Cl)cc3)oc12` (stereo unspecified) stands “inactive”; under `COCc1cc(=O)oc2cc(NS(=O)(=O)c3ccc(C)cc3)ccc12`, “inactive”.

`Clc1ccc2c(NCCNC3CCCCC3)ccnc2c1`: the Potency was 15.8 µM (active). Under `O=c1c2cc(NC(=S)N3CCC(N4CCCCC4)CC3)ccc2nc2n1CCCCC2` stands “inactive”.

Turning to `S=C(NCCCN1CCOCC1)NC1CC1`, the Potency result is “inactive”. Take `Oc1c(C(Nc2cccc(C(F)(F)F)c2)c2ccncc2)ccc2cccnc12` (stereo unspecified): the Potency entry was “inactive”. Under `N#CC1=C(N)N2C(=C(C#N)C1c1ccc(Br)cc1)Nc1ccccc12` (stereo unspecified) stands “inactive”. Turning to `O=C(NCCCNC(=O)c1cnccn1)c1ccc(Br)cc1`, the Potency result is “inactive”. As to `COc1ccc(N2CCN(c3cc(C)c4cccc(C)c4n3)CC2)cc1`, the Potency result is “inactive”. Under `Cc1ccc(S(=O)(=O)N2CCCc3cc(NS(=O)(=O)c4ccccc4)ccc32)cc1` stands 39.8 µM (active); under `CC(=O)NCCNC(=O)c1ccc(Sc2ccccc2)c([N+](=O)[O-])c1`, “inactive”. The value for `Cc1ccc(S(=O)(=O)N(Cc2ccccc2)c2ccccc2C(=O)N2CCCCC2)cc1` was 31.6 µM (active). The value for `O=C(NN=C1CCCC1)NC1CCCCC1` was “inactive”; that for `COc1c(Br)cc(/C=N/n2c(S)nnc2-c2ccccc2)c(O)c1Br` was “inactive”; that for `Clc1ccc(-c2nc(N3CCOCC3)nc3ccccc23)cc1` was “inactive”. Turning to `CC(=O)N(CC(=O)Nc1nn(-c2ccccc2)nc1C(N)=O)Cc1ccccc1`, the Potency was 39.8 µM (active). For the molecule `COc1ccccc1NC(=O)c1sc2nc(C)c(C(=O)Nc3ccc(Cl)cc3)c(-c3ccc(Br)cc3)c2c1N`, the Potency result was “inactive”.

As for `O=C(CC1C(=O)NCCN1C(=O)Nc1ccccc1)Nc1ccc(F)cc1` (stereo unspecified), the Potency result was “inactive”. In the case of `Cn1cccc1C1C=C(c2ccc(C(C)(C)C)cc2)Nc2ncnn21` (stereo unspecified), the Potency entry is “inactive”. As to `COc1cc(/C=C2/CCC/C(=C\c3cc(O)c(OC)c(Cl)c3)C2=O)cc(Cl)c1O`, the Potency is 39.8 µM (active).

`CC(C)C[C@H]1CN([C@@H](CC(C)C)CN2CCC[C@H]2CN2C(=O)C(=O)NC[C@@H]2Cc2ccc(O)cc2)C(=O)C(=O)N1CC1CCCCCC1`: the Potency was 35.5 µM (active).

`O=C(c1cccnc1)N1CCN(Cc2ccc3ccccc3c2)CC1`: the Potency entry is “inactive”. The value for `COc1ccc(C(=O)/C=C/Nc2ccc(S(=O)(=O)Nc3cc(OC)nc(OC)n3)cc2)c(OC)c1` was “inactive”; that for `O=S(=O)(NCCc1cccs1)c1ccc(Br)cc1` was “inactive”; that for `COc1cc(OC)c2c(C)cc(=O)oc2c1C(CCN1CCOCC1)c1ccc2c(c1)OCO2` (stereo unspecified) was 20 µM (active).

On to `COc1cc(CNC(C)c2ccccc2)cc(Br)c1OCc1ccc(F)cc1` (stereo unspecified), for which the Potency was 39.8 µM (active). As to `Cc1ccc(C(=O)OCn2ncc(Cl)c(Cl)c2=O)cc1`, the Potency is 20 µM (active). The value for `CC(C)n1/c(=N/C(=O)c2ccco2)c(C#N)cc2c(=O)n3ccccc3cc21` was “inactive”. Under `COc1ccc(NC(=O)c2sc3nc(N4CCOCC4)c4c(c3c2N)CCCC4)cc1` stands “inactive”. For `COc1ccc(-c2cc(C(F)(F)F)nc(SCC(=O)Nc3ccc(C(C)=O)cc3)n2)cc1`, the Potency was 31.6 µM (active). The value for `O=C1C(=C(I)I)c2ccccc2-c2ccccc21` was 26.7 µM (active). `CCN(CC)c1ccc2cc(C(N)=O)c(=N)oc2c1`: the Potency result is “inactive”. On to `Cc1cccc(C2=NN(c3ccccc3)[C@H](CO)[C@H]2c2ccc(Cl)cc2)c1`, for which the Potency result was “inactive”.

`CCOC(=O)C1CCN(C(c2ccc(OC)c(OC)c2)c2sc3nc(C)nn3c2O)CC1` (stereo unspecified): the Potency entry was “inactive”. Under `CSc1nnc(NC(=O)c2nc(S(=O)(=O)Cc3ccccc3)ncc2Cl)s1` stands 28.2 µM (active); under `C=CCn1c2ccccc2c2nnc(SCCCn3c(=O)[nH]c4ccccc43)nc21`, 39.8 µM (active); under `C=C1CC2(CC(c3ccccc3)OC(c3ccccc3)C2)OC1=O` (stereo unspecified), 39.8 µM (active). As for `O=S(=O)(Nc1nc2n(n1)C(c1ccc(F)cc1)C=C(c1ccccc1)N2)c1ccc(Cl)cc1` (stereo unspecified), the Potency result is “inactive”. As for `CC(C)(C)c1ccc2c(c1)N(CC(=O)N1CCCC1)C(=O)CO2`, the Potency entry was “inactive”. Regarding `Cc1nn(Cc2ccccc2Cl)c(C)c1C(=O)N(C)CC(=O)Nc1cccc(F)c1`, the Potency result was “inactive”. Take `O=C(C=Cc1ccccc1)CC(c1ccccc1)N1CCOCC1` (stereo unspecified): the Potency is 28.2 µM (active). Turning to `CCN(CC)S(=O)(=O)c1cc(OC)ccc1N=Nc1ccc(O)c2ncccc12`, the Potency was 10 µM (active). The value for `COc1cccc(/C=C/C(=O)c2ccc(NC3=NCCCS3)cc2)c1` was 39.8 µM (active). As for `OC(c1cccc(Cl)c1)c1nc(-c2ccc(Oc3ccccc3)cc2)c[nH]1` (stereo unspecified), the Potency was 39.8 µM (active). On to `COc1cc(NC(=O)CN2CCN(S(=O)(=O)/C=C/c3ccccc3)CC2)cc(OC)c1OC`, for which the Potency entry was “inactive”.

Turning to `C=C(C)COc1ccc(-c2ncncc2-c2ccc(Br)cc2)c(O)c1`, the Potency result is “inactive”. The value for `COC(=O)Cc1c(C)c2cc3c(c(C)c2oc1=O)OCN(CCc1ccc(OC)cc1)C3` was “inactive”; that for `Cc1ccc(OCCCC(=O)ON=C(N)c2ccccc2C)cc1` was “inactive”.

For `CCCCNc1c(-c2ccc(-c3ccc(C(C)=O)cc3)c(OC)c2)nc2cnccn12`, the Potency result is “inactive”.

For `CCOc1ccc(S(=O)(=O)NCC(c2ccc3c(c2)OCO3)N2CCN(C)CC2)cc1` (stereo unspecified), the Potency entry is “inactive”.

In the case of `Clc1ccc2oc(-c3ccccc3)cc(=NCCCN3CCOCC3)c2c1`, the Potency result was “inactive”. With `COc1ccc(-c2nnc(-c3ccccc3)o2)cc1OC`, the Potency result was “inactive”. Under `Cc1cc(S(=O)(=O)c2ccc([N+](=O)[O-])cn2)ccc1Br` stands 29.9 µM (active); under `COc1ccc(C2CC(c3ccccc3)=NN2c2ccccc2)c(C(=O)O)c1OC` (stereo unspecified), “inactive”; under `Cc1ccc(/C=C2\Oc3c(ccc(O)c3CN3CCN(CCO)CC3)C2=O)cc1`, “inactive”. Take `C/C(=N\NC(=O)C1COc2ccccc2O1)c1ccc(N2CCOCC2)cc1` (stereo unspecified): the Potency entry is “inactive”. The value for `Cc1ccn2c(NCc3ccccc3)c(-c3cccs3)nc2c1` was “inactive”; that for `N#CC(c1nc2ccccc2nc1N1CCOCC1)S(=O)(=O)c1ccccc1` (stereo unspecified) was “inactive”. For the molecule `CS(=O)(=O)c1ccc([S+]([O-])CC(=O)OCc2ccccc2)c([N+](=O)[O-])c1` (stereo unspecified), the Potency was 26.7 µM (active). On to `COc1ccc(-c2ccc3c(N)c(C(=O)Nc4ccc(C)cc4C)sc3n2)cc1OC`, for which the Potency result was “inactive”.

Turning to `CCc1ccc2oc(-c3ccc(OC)cc3)cc(=Nc3cccc(C(=O)O)c3)c2c1`, the Potency entry was “inactive”.

Take `Cc1ccc2nc3c(cc(C(=O)NCc4ccccc4)c(=N)n3CCCn3ccnc3)c(=O)n2c1`: the Potency entry is “inactive”. Take `N=c1n(CCN2CCCC2)c2ccccc2n1CC(O)c1ccc(Cl)c(Cl)c1` (stereo unspecified): the Potency was 31.6 µM (active).

For the molecule `CCCOc1ccc(C(=O)NNC(=S)NC(=O)CC)cc1`, the Potency is 31.6 µM (active). For the molecule `CC(C)Cn1c(N)c(C(=O)NCCN2CCOCC2)c2nc3ccccc3nc21`, the Potency result is “inactive”. `O=C(Cc1c(F)cccc1Cl)N(Cc1ccccc1)c1ccccn1`: the Potency entry is “inactive”. The value for `CC1(C)Cc2c(cnn2-c2ccccc2)C(NC(=O)CCN2CCCC2=O)C1` (stereo unspecified) was “inactive”.

`O=C1c2ccccc2-c2onc3c(N4CCN(CCO)CC4)cc(N4CCN(C(=O)c5ccco5)CC4)c1c23`: the Potency was 39.8 µM (active).

`CC1=NN2C(=N)/C(=C\c3cc(C)n(-c4ccc(C)cc4)c3C)C(=O)N=C2S1`: the Potency result is “inactive”.

Take `O=C(O)c1ccc2c(c1)C(=O)N(c1ccc(/C=C/C(=O)c3ccccc3)cc1)C2=O`: the Potency entry is “inactive”. With `COc1ccc(C(=O)/C(C#N)=N/Nc2ccc([N+](=O)[O-])cc2)cc1`, the Potency was 10 µM (active). For `Cc1ccc(CSc2nnc(SCC(=O)N/N=C/c3c[nH]c4ccccc34)s2)cc1`, the Potency is 5.97 µM (active).

For `CCCCOCCCNC(=O)C[C@@H]1C[C@@]2(C(=O)OC)CCCCC=C2N(Cc2cccc3ccccc23)C1=O`, the Potency is 28.2 µM (active).

For `O=C1OCCN1C(=O)[C@H]1[C@H](c2ccc(Cl)cc2)C(c2ccc(F)cc2)=NN1c1ccccc1`, the Potency entry was “inactive”. Turning to `Nc1cccc2c1C(=O)N(C(=O)c1ccc(S(=O)(=O)N3CCCCCC3)cc1)C2=O`, the Potency entry is “inactive”. Under `CCN(C(=O)c1cc2c(=O)n3ccccc3nc2s1)C1CCCCC1` stands “inactive”. The value for `CCCCc1c(-c2ccc(F)cc2)ncn1CCc1ccccc1OC` was 31.6 µM (active); that for `Cc1ccc(-c2cn3nc(C)c(C)nc3n2)cc1` was “inactive”. Regarding `C/C(=N\NC(=O)c1ccc(-n2cnnn2)cc1)c1ccc(Cl)cc1`, the Potency result is “inactive”. Under `CN(C)S(=O)(=O)Oc1ccsc1C(=O)Nc1ccc(Br)cc1` stands “inactive”; under `S=C(Nc1ccc(Cl)c(Cl)c1)NC1CCN(Cc2ccccc2)CC1`, 28.2 µM (active). Under `O=C1CC(c2cccc(Br)c2)C2=C(COC2=O)N1` (stereo unspecified) stands “inactive”. Under `Cc1cccc(C)c1N=C(S)NCCc1ccc(O)c(O)c1` stands “inactive”; under `O=C(c1ccccc1)N1N=C(c2ccccc2)CC1(O)C(F)(F)F` (stereo unspecified), “inactive”; under `c1cnn2c(-c3ccc4c(c3)CCO4)cnc2c1`, “inactive”.

In the case of `N#Cc1ccc(OCC(O)CS(=O)(=O)c2ccc(F)cc2)cc1` (stereo unspecified), the Potency entry was “inactive”. As for `CCSC1=NCCN1S(=O)(=O)c1ccc2ccccc2c1`, the Potency entry is “inactive”.

As to `COc1ccc(/C=N/n2c(C)nc3sc(C)c(C)c3c2=O)cc1`, the Potency entry is “inactive”.

With `Cc1ccc(/C=N/N2C(=O)c3ccccc3NC2c2ccc(C)cc2)cc1` (stereo unspecified), the Potency entry is “inactive”. Under `O=C(Nc1cccc(-c2cn3ccccc3n2)c1)c1cccc(Cl)c1` stands 39.8 µM (active); under `O=C(O)C1CCN(c2nc(-c3ccccc3)c3cc(Br)ccc3n2)CC1`, “inactive”.

`CCc1ccc(C(c2ccccc2)c2c(C)[nH]c3ccccc23)s1` (stereo unspecified): the Potency is 39.8 µM (active). The value for `Cc1cc(O)c(CN(C)C)c2c1C(=O)/C(=C/c1ccco1)O2` was “inactive”.
